Pf Dd2 growth: inhibitors of Plasmodium falciparum Dd2 growth; P. falciparum Dd2 growth, SYBR Green, 72 h; Potency, µM (top dose mostly 28.9 µM), most hits filed as inhibitors; 120,000 compounds, 4.3% hits; active means well fitted inhibition curve with a large enough effect; further: nearly all actives have a fitted effect of over 65% in size
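Infected erythrocytes (Dd2, 0.3% parasitemia, 2.5% hematocrit final) are added to compound in RPMI-1640/Albumax II medium, grown 72 h at 37C in low oxygen, then lysed with saponin/Triton-X containing SYBR Green and read by fluorescence.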
Hits are given with their value; - = inactive; [ ] = remark or other dose. This excerpt belongs to a sample that is enriched for hits.

SMILES	Pf Dd2 growth
CCOc1ccc2c(n1)CCN(C(=O)Cc1cccc(C)c1)C2	10µM
Cc1cc(C)n(C)c(=O)c1C(=O)N1CCC2(CC1)CNC(C(=O)O)C2 (configuration not stated)	-
Cc1cnc(CCNC(=O)c2n[nH]c(=O)c3ccccc23)n1C1CCC1	-
CCN1CC(CN(C)Cc2nc(Cc3cccc(F)c3)no2)CC1=O (configuration not stated)	-
COc1cc(OC)cc(C(=O)N2CCCN(c3cc(-c4ccc(C)c(C)c4)[nH]n3)CC2)c1	11µM
COc1cc(OC)cc(-c2cc3nc(C)c(CCC(=O)NCc4ccccc4)c(C)n3n2)c1	-
CN(C)C(=O)c1ccc2cncn2c1	-
CC(=O)c1cc(CN2CCC(CO)(Cc3ccccc3Cl)CC2)cs1	-
Cc1ccc(N2C(=O)CSC23C(=O)N(Cc2ccccc2F)c2ccccc23)cc1F (configuration not stated)	-
COc1ccc2c(c1)c(=O)c(S(=O)(=O)c1ccc(Cl)cc1)cn2C	-
COc1ccc(-c2nn(-c3ccccc3C)cc2CN(C)CCN2CCOCC2)cc1F	11.2µM
COc1cc(NC(=O)Cn2c(-c3ccc(F)cc3)nc(C)c(CCO)c2=O)cc(OC)c1	11µM
Cn1ncc(N2CCCC(CC(=O)NCc3cc(F)cc(F)c3)C2)cc1=O (configuration not stated)	-
O=C(NC1CCN(Cc2ccccc2)CC1)c1cc2c(s1)CN(C1CCCC1)C2	7.08µM
CN(Cc1ccccc1)Cc1cc(C[C@@H]2CC[C@H](O)[C@@H](CNCc3ccccc3)O2)no1	1.78µM
CNC(=O)[C@@H]1CN(C(=O)c2ccoc2)C[C@H]1COC	-
COc1cccc(N2CCN(S(=O)(=O)c3cc(-c4cc(C)no4)ccc3C)CC2)c1	-
COc1ccccc1CNC(=O)[C@H]1C[C@@H](O)[C@H](O)[C@@H]2N=C(Nc3ccc(C)cc3)S[C@@H]21	-
NC(=O)[C@@H](Cc1c[nH]c2ccccc12)NC(=O)[C@@H]1C[C@@H](NS(=O)(=O)c2cccs2)CCN1C(=O)CSCC(=O)O	-
COc1ccc(NC(=O)CSc2nc3ccccc3n2CC(=O)Nc2cccc(C)c2C)cc1	-
Cc1cccc(NC(=O)CSc2nc3c([nH]c4ccccc43)c(=O)n2-c2ccc(F)cc2)c1C	4.5µM
CCC1CN(C(=O)N2CCC(C(=O)NCCc3ccc(C)cc3)CC2)c2ccccc2O1 (configuration not stated)	-
O=C(c1csc2c1CCCC2)N1CCCC(OCc2ccccn2)C1 (configuration not stated)	-
CCN(CC)c1ccc(C(=O)N2CCC(n3cc(-c4nc(C)no4)nn3)CC2)cc1	-
O=C(CC1CCCCN(Cc2ccccc2)C1=O)N1CCN(c2ccc(F)cc2)CC1 (configuration not stated)	11µM
SMILES	Pf Dd2 growth
COC1CCCOC12CCN(C(=O)c1ccc3n[nH]nc3c1)CC2 (configuration not stated)	-
Cc1cc(F)ccc1NC(=O)CN1C(=O)NC2(CCS(=O)(=O)CC2)C1=O	-
COc1cccc(CC2(CO)CCCNC2)c1 (configuration not stated)	-
CC(=O)Nc1ccc(Nc2ncnc3c2c(-c2ccccc2)cn3-c2ccccc2)cc1	-
c1ccc([C@@H]2CNC[C@H]2COc2cccnc2)nc1	-
Cn1cc(CNC(=O)C[C@@H]2C[C@H]3O[C@H](CNC(=O)N4CCOCC4)[C@@H](O)[C@H]3O2)cn1	-
CN(Cc1ccccc1)C(=O)c1cc(-c2ccncc2)cn1C	-
CC(C)COc1ccc(C(=O)N2CCN(CCc3ccncc3)CC2)cc1	-
Cc1ccc(CNC(=O)c2ccc(Cn3c(SCc4ccc(F)cc4)nc4cccnc43)cc2)o1	11.2µM
CCn1ncc(N2CCC(NC(=O)CCC3CCCCC3)CC2)cc1=O	-
COc1ccc(OC)c([C@@H]2C[C@H](NC(C)=O)C[C@H](Cc3ccccc3)O2)c1	-
COc1ccc(NC(=O)[C@@H]2C[C@@H](c3ccc(F)cc3)N([S+](=O)([O-])c3ccccc3)C2)cc1	8.91µM
CC(C)c1nc(-c2ccc(OC3CCN(C(=O)C4(c5ccccc5)CC4)C3)cc2)no1 (configuration not stated)	-[5.79 µM]
O=C(c1cccc(Cl)c1)N1CCN(CCc2ccccn2)CC1	-
O=C(C1CCCCC1)N1CC[C@H]2COC(=O)N2c2cc(F)ccc2C1	-
CCC(C)NC(=O)CSc1nc2n[nH]c(C)c2c(=N)n1-c1ccc(C)c(Cl)c1 (configuration not stated)	-
CC(=O)Nc1ccc(NC(=O)C2CCN(c3cnccn3)CC2)cc1	-
Cc1ccc(C(=O)NCC2(C)CCOCC2)cn1	-
CN(Cc1ccc(F)cc1)Cc1ccc(-c2ccccc2)cc1	-
CCNC(=O)N(C1CC1)C1CCOC2(CCN(C(=O)CCc3ccccc3)CC2)C1 (configuration not stated)	-
CCC1(O)CCC12CCN(C(=O)c1cccnc1)CC2 (configuration not stated)	-
Cc1ccc(-c2cc3c(=O)n(CCNC(=O)c4ccc(F)c(F)c4)ccn3n2)c(C)c1	-
CCn1ccnc1CN1CCN(C2CCCCC2)C(CCO)C1 (configuration not stated)	-
Cc1oc(-c2cccc(Cl)c2)nc1CN1CCOCC1	-
COC1CN(c2cccc(F)c2)C12CCN(C(=O)CC1CCCCC1)CC2 (configuration not stated)	8.9µM
SMILES	Pf Dd2 growth
CN(C)c1cccc(NC(=O)Cc2c[nH]c3ncc(-c4cccnc4)cc23)c1	-
CCN(CC)C(=O)CC[C@H]1CNC(=O)[C@@H]2[C@@H](CCN2Cc2csnn2)N1C	-
O=c1c2nc(-c3ccc(O)c(F)c3)ccc2ncn1-c1ccc(F)cc1F	-
CC(C)(C)C(=O)NC1CCN(c2cn[nH]c(=O)c2)CC1	-
CC(=O)Nc1ccc(CN2CCC3(CC2)CC(=O)c2ccc(Cl)cc2O3)cc1	-
O=C(c1cn(CCOc2ccccc2F)c2ccccc12)C1CCCCC1	-
Cc1ccc(NC(=O)CN2C(=O)CCSc3ccccc32)c(C)c1	-
O=c1cc(-c2ccncc2)oc2c(-c3ccccc3O)nccc12	1.78µM
CCOC(=O)C1(Cc2ccc(Cl)cc2)CCN(C(=O)c2ccc(C)s2)CC1	-
COc1ccccc1OCC(=O)NCC(c1ccc(Cl)cc1)N1CCOCC1 (configuration not stated)	-
COc1ccccc1-n1nc(CC(N)=O)nc1-c1ocnc1C	-
CCOc1ccc(Nc2c(S(=O)(=O)c3ccc(C)cc3)cnc3ccccc23)cc1	-
Cc1ccc(C)c(N2CCN(C(=O)c3cccn4c(=O)c5ccccc5nc34)CC2)c1	13µM
CN(Cc1nccn1C)Cc1c(C(=O)N2CCCCC2)nc2sccn12	-
COc1ccc(-c2cc(C(=O)NCc3cc(C)on3)c3c(c2)N(C)CCO3)cc1OC	-
CN1C(=O)C(CC(=O)N2CCCCC2)Sc2ncccc21 (configuration not stated)	-
CC(C)(C)C(=O)Nc1cnc(-c2cccnc2)nc1	-
CCOC(=O)CCc1c(C)nc2c(c(C)nn2-c2ccc(C)cc2)c1C	-
CC1(C)[C@H](Cc2cc(CC3CCCCC3)on2)C[C@@H]1NC(=O)c1ccco1	5.01µM
Cc1cnc(C(=O)N[C@@H]2CCC[C@@H]2C(=O)NCc2cc(F)ccc2F)cn1	-
COCCNC(=O)C[C@@H]1C[C@H]2O[C@H](CNC(=O)NC(C)C)[C@@H](O)[C@H]2O1	-
CCCc1nc(C)cc(N2CCC(NCCc3ccc(Cl)cc3)CC2)n1	10µM
CCOc1ccc(CN2CCC(CO)(Cc3ccccc3Cl)CC2)cc1	-
CC(=O)N1CCC(N[C@H]2C[C@@H](Cc3cc(CN(C)Cc4ccccc4)on3)C2(C)C)CC1	-
